Only some compounds are listed: those with a hit (about 1.8% of all), similar ones and a draw of the others.
ARNT-TACC3 inh: disruptors of ARNT/TACC3 protein interaction, primary screen, biochemical, AlphaScreen, single concentration; Transforming acidic coiled-coil-containing protein 3 (Homo sapiens), Q9Y6A5; AlphaScreen His-ARNT PAS-B/GST-TACC3 binding, luminescence; TACC3 fragment carries E629A point mutation; inhibition, % at 9.99 µM; 0.66% of 390,000 active; AID 623870, 2012;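 active = mean inhibition of replicates at least 50% and at least half of replicates each reaching 50%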;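 also: 0% = complete ARNT plus TACC3 wells and 100% = ARNT alone without TACC3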
iPSC survival up: enhancers of single-cell hiPSC survival, primary screen, ATPlite luminescence | 100% = ROCK inhibitor wells, 0% = DMSO | survival enhancement, % at 20 µM | 0.044% of 360,000 active | AID 602274, 2012; in the data active = survival enhancement above about 18%;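 also: cells exposed to compounds for 16 hours before the ATP read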
ABCB6 inh MLPCN: ABCB6 transporter inhibitors, primary screen, K562-ABCB6 cells, flow cytometry, MLPCN library | K562-ABCB6 porphyrin accumulation, 1 h; stronger effect = lower value | AID 602162, 2011 | fluorescence ratio to DMSO, % at 10 µM | 0.19% of 360,000 active;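 active = fluorescence ratio to DMSO below 75%, the collection mean minus 3 SD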;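 also: signal is porphyrin accumulated inside mitochondria; 100% equals median channel fluorescence of DMSO control wells; lower ratio means ABCB6 inhibition with less porphyrin fluorescence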
GSIS activator: GLuc luminescence reporter in INS-1E cells, primary screen for activators of glucose-dependent secretion of insulin; INS-1E GLuc reporter insulin secretion, 2-3 h; activation, % at 16.6 µM; 0.61% of 370,000 active; AID 743287, 2014;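 active = lowest replicate activation of at least 40%, so every replicate reaches that level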;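 also: 0% = median of neutral control wells and 100% = median of IBMX positive control wells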
NRP1-CendR mod: modulators of CendR peptide binding to NRP-1, primary screen, biochemical, fluorescence polarization, uHTS. Neuropilin-1 (Homo sapiens), O14786. FAM-RPARPAR peptide binding to NRP-1. inhibition, % at 25 µM. 0.85% of 360,000 active;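 active = inhibition or corrected inhibition above about 18%, plus a signal ratio from 0.5 to 1.5, limit read from the data, passing the limit was not always enough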
Target sequence (O14786 whole entry, looked up): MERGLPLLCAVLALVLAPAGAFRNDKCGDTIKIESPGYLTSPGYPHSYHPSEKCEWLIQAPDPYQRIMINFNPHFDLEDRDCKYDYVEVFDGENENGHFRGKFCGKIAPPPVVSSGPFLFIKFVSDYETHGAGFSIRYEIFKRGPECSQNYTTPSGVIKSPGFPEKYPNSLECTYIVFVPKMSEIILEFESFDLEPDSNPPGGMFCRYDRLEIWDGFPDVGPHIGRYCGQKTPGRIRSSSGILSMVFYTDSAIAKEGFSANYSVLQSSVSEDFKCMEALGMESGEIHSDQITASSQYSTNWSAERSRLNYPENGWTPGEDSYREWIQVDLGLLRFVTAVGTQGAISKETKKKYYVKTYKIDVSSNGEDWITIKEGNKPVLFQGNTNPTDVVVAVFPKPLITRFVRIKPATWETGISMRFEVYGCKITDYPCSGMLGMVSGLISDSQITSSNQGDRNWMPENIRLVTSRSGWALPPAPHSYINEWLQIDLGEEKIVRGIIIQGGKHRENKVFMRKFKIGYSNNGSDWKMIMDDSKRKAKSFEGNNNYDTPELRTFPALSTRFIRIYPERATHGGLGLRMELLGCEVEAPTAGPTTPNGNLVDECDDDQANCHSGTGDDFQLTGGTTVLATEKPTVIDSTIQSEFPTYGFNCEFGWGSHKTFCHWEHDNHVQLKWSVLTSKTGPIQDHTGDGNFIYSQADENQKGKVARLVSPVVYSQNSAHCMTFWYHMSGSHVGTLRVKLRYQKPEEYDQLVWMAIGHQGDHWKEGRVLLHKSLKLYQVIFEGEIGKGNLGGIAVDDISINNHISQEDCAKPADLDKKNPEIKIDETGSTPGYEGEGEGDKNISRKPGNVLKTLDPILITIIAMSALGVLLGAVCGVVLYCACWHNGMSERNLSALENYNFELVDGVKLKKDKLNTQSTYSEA
* marks the source's active call; other numbers are inactive results; . = no result shown.

SMILES	ARNT-TACC3 inh	iPSC survival up	ABCB6 inh MLPCN	GSIS activator	NRP1-CendR mod
O=C(Nc1ccccc1F)N1CC(=O)N2[C@H](CO)[C@H](c3ccc(-c4cccnc4)cc3)[C@@H]2C1	.	.	.	2.9	.
Cc1cccc(C(=O)NNC(=O)c2ccc(-c3ccccc3)cc2)c1	-2.6	-0.7	102.0	99.3*	-3.9
CC(=O)Nc1cccc(Oc2nc(C(F)(F)F)nc3ccccc23)c1	-5.5	3.4	98.0	-0.9	2.6
C[C@@H]1CN([C@@H](C)CO)C(=O)Cc2cc(NC(=O)NC3CCCCC3)ccc2O[C@@H]1CN(C)C(=O)Nc1ccccc1	-10.3	.	.	13.1	.
CCC(=O)N1CCC2(CC1)CN(C(=O)Nc1ccccc1F)[C@H](CO)c1c2c2ccc(OC)cc2n1C	.	.	.	-35.1	.
O=C1C(=Cc2ccncc2)CCCc2ccccc21	.	-1.0	96.0	.	-7.2
COc1ccccc1N(CC(=O)Nc1ccccc1C(=O)NC(C)C)S(C)(=O)=O	0.5	5.2	95.0	1.3	0.5
O=C(C[C@H]1C=C[C@H](NC(=O)c2ccccn2)[C@H](CO)O1)NCc1cccc(F)c1	2.3	.	.	-2.2	.
COc1ccc(OC)c(Nc2cc3ccccc3c(=O)[nH]2)c1	38.2*	3.4	106.0	-15.8	-16.8
COC(=O)COc1ccc(S(=O)(=O)N2CCN(c3ccc(OC)cc3)CC2)cc1	.	-0.3	95.0	-2.6	24.0*
CC(NC(=O)CSc1nc2c(c(C(F)(F)F)n1)CCc1ccccc1-2)c1ccccc1 (centres undefined)	-4.9	-0.2	91.0	-4.6	28.4*
Clc1ccccc1OCc1nnc(-c2ccccc2Br)o1	-6.7	-1.9	85.0	.	1.0
CCC(C)(NC=O)C(=O)Nc1c(C)cccc1C (centres undefined)	4.9	-0.5	103.0	-2.3	25.8*
COc1cccc(-c2nc(CS(=O)(=O)CC(=O)NCc3ccc(Cl)cc3)c(C)o2)c1	-7.6	-4.3	79.0	-4.7	20.4*
Cc1ccc(S(=O)C(c2ccccc2)c2ccccc2)cc1 (centres undefined)	-10.3	4.3	100.0	16.3	20.4*
COc1cccc2cc(-c3nc4ccccc4o3)c(=O)oc12	.	0.4	93.0	1.5	29.6*
COCC#Cc1ccc([C@H]2[C@@H](CO)N3C(=O)CN(C(=O)Nc4ccc(F)cc4)C[C@@H]23)cc1	.	.	.	-7.3	.
COc1ccc2c3c(n(C)c2c1)[C@H](CO)N(Cc1ccccc1)CC31CN(C(=O)C2CC2)C1	.	.	.	2.7	.
O=C1C(Cl)=C(Nc2ccc(O)cc2)C(=O)c2ccccc21	1.4	0.6	66.0*	13.9	20.5
Cc1cc(NC(=O)c2cc(-c3cccc(Cl)c3)on2)no1	-1.6	2.6	98.0	124.8*	-5.6
COC(C/C=C\[C@H](O)COCc1ccccc1)OC	3.7	-2.3	99.0	-10.6	25.4*
O=C(c1ccc(OCc2cn3ccccc3n2)cc1)N1CCN(S(=O)(=O)c2ccccc2F)CC1	-5.2	-0.4	96.0	-0.8	5.9
OC(CN1CCN(c2ccccc2)CC1)Cn1c2ccccc2c2ccccc21 (centres undefined)	-10.6	2.1	99.0	-15.7	25.0*
COc1cc(/C=N/NC(=O)c2cccc(N3CCCC3=O)c2)ccc1O	1.1	-0.6	104.0	12.5	4.2
COC(=O)[C@H]1[C@H](CO)[C@H]2Cn3c(ccc(-c4ccccc4OC)c3=O)[C@H]2N1CC1CCCCC1	.	.	.	-9.5	.
SMILES	ARNT-TACC3 inh	iPSC survival up	ABCB6 inh MLPCN	GSIS activator	NRP1-CendR mod
COc1ccc(CC(=O)NCc2n[nH]c(=S)n2-c2ccc(F)cc2)cc1	-2.4	2.4	91.0	-4.2	0.6
O=C(O)c1cccc(N2C(=O)c3cc([N+](=O)[O-])cc4cc([N+](=O)[O-])cc(c34)C2=O)c1	3.2	-0.6	104.0	-13.6	26.5*
COc1ccc(NC(=O)Nc2ccc3c(c2)CC(=O)N([C@H](C)CO)C[C@H](C)[C@@H](CN(C)C)O3)cc1	6.9	.	.	2.4	.
Cc1ccc(NS(=O)(=O)c2ccc3c(c2)CC(=O)N3)c(C)c1	-7.0	30.7*	100.0	.	-2.9
COc1cc(OC)c2ccc(=O)oc2c1C(CCN1CCCCC1)c1ccc(N(C)C)cc1 (centres undefined)	13.4	-0.1	95.0	-3.5	18.3*
O=[N+]([O-])c1c(Nc2ccccc2O)ccc2nonc12	1.7	-0.3	95.0	-7.2	25.3*
COc1ccc(/C=C/C(=O)Nc2sc3c(c2C(=O)NCc2cccnc2)CCCC3)cc1	11.1	4.6	95.0	-32.9	0.1
CC1(C)S[C@@H]2[C@H](NC(=O)C(C(=O)O)c3ccccc3)C(=O)N2[C@H]1C(=O)O (some centres undefined)	2.6	6.1	97.0	.	-25.6
O=C(Cc1ccccn1)NCC[C@@H]1CC[C@H](NS(=O)(=O)c2ccc(Cl)cc2)[C@@H](CO)O1	-1.4	.	.	5.7	.
O=C(Nc1nnc(C2CC2)s1)c1cccs1	-5.6	0.0	93.0	5.2	25.1*
CCNc1cc2oc(=O)c(CN3CCOCC3)c(C)c2cc1C	-11.1	3.2	.	.	24.9*
COc1ccc(C(=O)C2CCCN(C(=O)c3n[nH]c4c3CCCC4)C2)cc1OC (centres undefined)	2.8	-0.1	97.0	66.6*	-3.9
COc1cccc(/C=C2\SC(=O)N(CCC(=O)NNC(=O)c3ccccc3Cl)C2=O)c1	-4.5	-1.0	100.0	97.1*	-0.3
Nc1ncnc2[nH]c(=S)[nH]c12	-9.4	1.5	95.0	.	28.8*
COCC(=O)N1CC2(C1)[C@H](c1ccccc1)[C@H](CO)N2C(=O)c1ccncc1	.	.	.	4.6	.
Cc1ccc(NC2=C(Cl)C(=O)c3ccccc3C2=O)cc1	-0.6	-4.1	97.0	2.2	12.3
O=C(O)c1ccc(NC2=C/C(=N/S(=O)(=O)c3cccs3)c3ccccc3C2=O)cc1	.	-3.2	100.0	1.1	41.7*
CCNC(=O)C[C@H]1CC[C@@H]2[C@@H](COc3ccc(NC(=O)C4CCOCC4)cc3C(=O)N2C)O1	0.4	.	.	12.5	.
CCC(=O)N1CC2(C1)CN(C(=O)Nc1ccc(F)cc1)[C@H](CO)c1c2c2ccc(OC)cc2n1C	.	.	.	-32.1	.
CC(NC(=O)COC(=O)c1ccccc1O)c1ccccc1 (centres undefined)	.	1.6	91.0	12.9	-4.1
CNC[C@@H]1Oc2ccc(NC(=O)NC(C)C)cc2C(=O)N(C)C[C@@H]1C	.	.	.	1.8	.
O=C(N[C@H]1CC[C@H](CCn2cc(C3CC3)nn2)O[C@@H]1CO)c1cccnc1	-23.1	.	.	-12.4	.

Bioassay records: PubChem BioAssay, several laboratories
